The whole screen tested about 360,000 compounds, of which about 3,700 (1%) were called active. About 2% were inconclusive and are not listed.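 How the source made its calls: active means normalized GFP-positive differentiation at or above the plate's own cutoff, the solvent-only control mean plus 3 SD; inconclusive means no clear call, values can overlap the other calls; inactive means the rest.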 What follows is part of a selection rich in actives, with near analogues and random picks from the rest.
assay: induction of myeloid progenitor differentiation, primary screen, cell-based, flow cytometry, MLPCN library (AID 624256); conditions: ER-HoxA9 myeloid progenitors, lysozyme-GFP differentiation, at 10 µM; GFP+ MAC1+ double positive: measured here: differentiation confirmed by MAC1 staining, stronger effect = higher value; normalized GFP-positive differentiation: stronger effect = higher value;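 on GFP+ MAC1+ double positive: cells exposed to compound for four days before flow analysis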;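 on normalized GFP-positive differentiation: cells exposed to compound for four days before flow analysis; 0% = DMSO wells and 100% = fulvestrant positive control at 5 µM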

SMILES	GFP+ MAC1+ double positive [%]	outcome	normalized GFP-positive differentiation
O=C(Nc1ccc(S(=O)(=O)NCC2CCCO2)cc1)c1ccc(F)cc1 (stereo not given)	0.4	inactive	–
CC(C)Oc1ccc(Cc2n[nH]c(=S)n2Cc2ccccc2)cc1Cl	0.3	inactive	–
CC(C)C[C@H]1CNC(=S)N1C[C@H]1CCCN1C[C@H](Cc1ccc(O)cc1)N1C[C@H](Cc2ccc(O)cc2)N(CC2CCCCC2)C1=S	1.3	inactive	–
COc1ccccc1CNC(=O)C1CCN(C(=O)[C@@H]2Cc3ccccc3CN2)CC1	4.9	inactive	–
CCOc1ccc(C(=O)Nc2cccc(-c3ccc4nncn4n3)c2)cc1	1.2	inactive	–
COc1ccccc1N1CCN(C(=O)c2cc3c(-c4ccc(Cl)cc4)nn(C)c3s2)CC1	3.7	inactive	–
Cc1cc(Br)cn2c(Cc3cccc(F)c3)c(-c3cccc(Br)c3)nc12	0.6	inactive	–
CN(CCOc1ccccc1)C(=O)c1cc(-c2ccco2)nc2ccccc12	1.1	inactive	–
Cc1ccc(S(=O)(=O)N2CCN(c3ccccc3)CC2)cc1C	0.5	inactive	–
Cn1c(C(=O)NCCCN2CCN(c3cccc(Cl)c3)CC2)cc2c(=O)n(C)c3ccccc3c21	11.3	–	36.1% (active)
O=C(NCc1ccc(F)cc1)c1cc(C2CCCCN2C(=O)c2ccccn2)on1 (stereo not given)	2.6	inactive	–
N#CCCN(C(=O)COC(=O)c1ccc(S(=O)(=O)N2CCCCCC2)cc1)c1ccccc1	0.7	inactive	–
COc1ccc(/C=C/C(=O)c2c(O)cc(OC)cc2OC)cc1	1.7	inactive	–
O=C1Nc2ccc(Br)cc2/C1=N/N=C/C1=C(N2CCOCC2)C(=C\c2ccccc2)/CC1	0.4	inactive	–
COc1ccc([C@H]2CC(=O)C[C@@H](CCn3cc(CC4CCCC4)nn3)O2)cc1	0.4	inactive	–
COc1ccc2nc(N3CCN(C(=O)c4ccc([N+](=O)[O-])o4)CC3)sc2c1	7.3	–	33.6% (active)
c1nc(COc2nsnc2N2CCOCC2)cs1	7.1	–	13.2% (active)
COc1ccccc1CNC(=O)C1CCN(c2nc3ccccc3o2)CC1	4.6	–	9.06% (active)
Cc1ccc(C2CC(c3cccc(NS(C)(=O)=O)c3)=NN2S(C)(=O)=O)cc1 (stereo not given)	0.5	inactive	–
Cc1nc(Nc2ccc3c(c2)OCCO3)c2nnn(Cc3ccccc3Cl)c2n1	18.1	–	21.9% (active)
Cc1ccc(C(=O)Nc2c(-c3ccccc3)[nH][nH]c2=O)cc1	0.3	inactive	–
COc1cc(C=C(OC(C)=O)c2ccc3c(c2)OCO3)cc(OC)c1OC	0.8	inactive	–
CCCNC(=O)C[C@@H]1CC[C@@H]2[C@H](COC[C@H](O)CN2C(=O)c2cc(Cl)cc(Cl)c2)O1	0.9	inactive	–
O=C(NCc1ccc(F)cc1F)[C@@H]1CCCN1C(=O)[C@@H]1CCCN1C(=O)c1cccc(Cl)c1	0.5	inactive	–
Cc1nc2c(OCc3ccc(Cl)cc3Cl)cccn2c1N(C)CC1CC1	0.6	inactive	–

Source: PubChem BioAssay AID624256 (NMMLSC, 2012)
